Experimental data reported in PubChem BioAssay.
“And” between values parts separate entries of the source, which are not always exact repeats. Equal entries are not always repeated. Results filed as inconclusive are left out. The source made the active and inactive calls.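 How the source made its calls, unless noted: active means GFP signal, as percent of the solvent control, above the screen mean plus 3 SD, about 149; inconclusive means no reading because the compound's own fluorescence upset strain identification; inactive means the rest.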

Assays:
[1] = yeast TOR pathway RPL19A-GFP modulators, primary screen, cell-based, S. cerevisiae, multiplex flow cytometry (AID 1862; in the data active means percent of DMSO control GFP below about 86%;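 further: lower values mimic rapamycin by blocking the RPL19A rise seen in DMSO cells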); conditions: S. cerevisiae RPL19A-GFP strain, flow cytometry fluorescence, 3 h; at 10 µM; stronger effect = lower value
[2] = modulators of MEP2-GFP levels in yeast, primary screen, S. cerevisiae, multiplex flow cytometry (AID 1867;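 active means GFP response, as percent of the DMSO control, above the screen-wide mean plus 3 SD, about 139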;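 further: median GFP channel fluorescence of barcode-gated MEP2-GFP cells measured by flow cytometry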); conditions: S. cerevisiae MEP2-GFP strain, 3 h, at 10 µM, stronger effect = higher value, 100% means same as DMSO wells
[3] = modulators of CIT2-GFP expression in yeast, primary screen, S. cerevisiae, GFP fusion, multiplex flow cytometry (AID 1870;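 active means percent response above a set limit, the screen-wide mean plus 3 SD, cut at about 130% in these data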;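 further: barcoded CIT2-GFP strain pooled with four other GFP strains with rapamycin as positive control; median GFP fluorescence per well over plate mean of DMSO wells so 100% = DMSO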); conditions: 3 h, at 10 µM, stronger effect = higher value
[4] = modulators of LAP4-GFP expression in yeast, primary screen, S. cerevisiae, multiplex flow cytometry (AID 1873); conditions: 3 h, at 10 µM, stronger effect = higher value
[5] = modulators of AGP1-GFP expression in yeast TOR pathway, primary screen, cell-based, multiplex flow cytometry, S. cerevisiae (AID 1887;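 active means GFP signal above the screen-wide mean plus 3 SD, that is over about 124.5% of the solvent control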;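 further: AGP1-GFP fusion strain of S. cerevisiae within a five-strain barcoded multiplex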); conditions: 3 h, at 10 µM, stronger effect = higher value
[6] = inhibitors of CD8+ T cell-vesicle binding, pilot screen, LFA-1/ICAM-1 modulator project, MLPCN validation set, flow cytometry (AID 2523;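 active means response below a set limit, under 55% cells CD8-positive and vesicle-bound, and CD8 cells' 90th-percentile brightness under 279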;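 on vesicle binding response: mean PE anti-B7-1 fluorescence of CD8+ cells relative to row control; 100% = QL9-loaded vesicles with DMSO vehicle in the same plate row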); conditions: 2C mouse CD8+ T cells, at 7 µM, stronger effect = lower value; double positive events: measured here: CD8+/vesicle+ event percentage
[7] = biological target: Integrin beta-1 (Homo sapiens) + Integrin alpha-4 (Homo sapiens) (UniProt P13612+P05556); experiment: inhibition of HUTS-21 binding to VLA-4, pilot screen, VLA-4 allosteric modulator project, U937 cells, HUTS-21 mAb, flow cytometry, validation set (AID 2674;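 active means inhibition above 50%, about 3 SD of the validation set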;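 further: antibody binding induced by the VLA-4 ligand LDV present at three times its Kd; 0% = LDV ligand with antibody and no compound and 100% = antibody without LDV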); conditions: HUTS-21 LIBS mAb binding, at 6.7 µM, stronger effect = higher value, binding induced by LDV ligand
Sequence of Integrin beta-1 (Homo sapiens) + Integrin alpha-4 (Homo sapiens) (P05556 whole entry, looked up): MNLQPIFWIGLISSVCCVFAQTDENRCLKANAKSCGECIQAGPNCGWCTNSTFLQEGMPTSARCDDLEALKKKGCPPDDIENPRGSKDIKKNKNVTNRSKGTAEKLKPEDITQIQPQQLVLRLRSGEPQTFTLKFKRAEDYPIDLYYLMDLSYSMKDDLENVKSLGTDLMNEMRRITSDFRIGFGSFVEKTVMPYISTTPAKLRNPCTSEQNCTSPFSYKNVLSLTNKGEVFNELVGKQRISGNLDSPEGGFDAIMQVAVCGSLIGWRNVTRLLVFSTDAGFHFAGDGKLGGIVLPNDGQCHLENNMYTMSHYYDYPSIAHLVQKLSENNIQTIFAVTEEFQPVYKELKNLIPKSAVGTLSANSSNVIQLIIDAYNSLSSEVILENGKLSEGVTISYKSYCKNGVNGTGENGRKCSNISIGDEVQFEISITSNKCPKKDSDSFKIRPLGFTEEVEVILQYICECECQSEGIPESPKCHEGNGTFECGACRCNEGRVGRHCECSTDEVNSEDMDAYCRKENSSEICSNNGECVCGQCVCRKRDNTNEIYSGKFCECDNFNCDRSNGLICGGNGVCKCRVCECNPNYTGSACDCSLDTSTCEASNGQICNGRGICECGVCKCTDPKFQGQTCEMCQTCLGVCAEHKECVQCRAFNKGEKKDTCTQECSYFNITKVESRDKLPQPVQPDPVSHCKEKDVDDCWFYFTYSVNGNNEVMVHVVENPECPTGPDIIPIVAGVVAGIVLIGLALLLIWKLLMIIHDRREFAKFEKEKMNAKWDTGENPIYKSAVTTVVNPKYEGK
Sequence of Integrin beta-1 (Homo sapiens) + Integrin alpha-4 (Homo sapiens) (P13612 whole entry, looked up): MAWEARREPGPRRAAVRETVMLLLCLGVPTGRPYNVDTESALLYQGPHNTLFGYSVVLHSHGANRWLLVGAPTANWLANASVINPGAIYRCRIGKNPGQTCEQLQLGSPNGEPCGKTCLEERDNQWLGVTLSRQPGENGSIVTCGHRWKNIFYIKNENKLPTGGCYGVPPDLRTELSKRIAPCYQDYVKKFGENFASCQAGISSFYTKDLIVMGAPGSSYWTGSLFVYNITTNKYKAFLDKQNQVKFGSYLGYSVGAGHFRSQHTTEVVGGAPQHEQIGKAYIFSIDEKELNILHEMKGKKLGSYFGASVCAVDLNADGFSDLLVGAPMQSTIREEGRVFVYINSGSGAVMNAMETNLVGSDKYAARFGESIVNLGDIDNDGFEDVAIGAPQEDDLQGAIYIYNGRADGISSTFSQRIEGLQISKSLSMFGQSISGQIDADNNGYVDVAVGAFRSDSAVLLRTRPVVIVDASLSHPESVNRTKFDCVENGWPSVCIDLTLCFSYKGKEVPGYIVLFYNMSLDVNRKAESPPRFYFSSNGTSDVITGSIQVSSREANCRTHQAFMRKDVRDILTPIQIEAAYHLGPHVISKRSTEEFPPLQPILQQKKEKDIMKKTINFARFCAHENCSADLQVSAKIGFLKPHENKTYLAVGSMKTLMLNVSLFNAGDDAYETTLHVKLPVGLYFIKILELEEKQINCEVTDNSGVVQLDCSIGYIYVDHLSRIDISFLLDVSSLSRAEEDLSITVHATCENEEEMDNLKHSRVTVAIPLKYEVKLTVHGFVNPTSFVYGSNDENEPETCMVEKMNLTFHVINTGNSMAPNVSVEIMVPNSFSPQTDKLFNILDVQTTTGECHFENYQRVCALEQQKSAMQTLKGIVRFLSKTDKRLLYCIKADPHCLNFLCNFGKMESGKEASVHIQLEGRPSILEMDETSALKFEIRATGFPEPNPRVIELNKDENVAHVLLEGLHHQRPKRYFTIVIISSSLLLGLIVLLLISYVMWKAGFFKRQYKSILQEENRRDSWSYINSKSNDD

[8] = superoxide lowering in aged yeast cells, pilot screen, validation compound set (AID 2706;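 active means superoxide response below 65% of plate, a cut near 3 SD across the whole screen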;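 further: yeast exposed to compound for one week at 30 degrees C before staining; 100% = mean of all compound wells on the same plate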); conditions: S. cerevisiae aging, superoxide DHE fluorescence; at 10 µM; stronger effect = lower value
[9] = biological target: Beta-adrenergic receptor kinase 1 (Homo sapiens) (UniProt P25098); experiment: GRK2 binders displacing RNA aptamer, biochemical, validation, human GRK2, bead flow cytometry (AID 488806;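 active means aptamer binding inhibition above 30%, about 3 SD of noise from non-fluorescent compounds; inactive means inhibition at or below 30%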); conditions: bead-bound GRK2, FAM-aptamer displacement, at 10 µM, stronger effect = higher value
Sequence of Beta-adrenergic receptor kinase 1 (Homo sapiens) (P25098 whole entry, looked up): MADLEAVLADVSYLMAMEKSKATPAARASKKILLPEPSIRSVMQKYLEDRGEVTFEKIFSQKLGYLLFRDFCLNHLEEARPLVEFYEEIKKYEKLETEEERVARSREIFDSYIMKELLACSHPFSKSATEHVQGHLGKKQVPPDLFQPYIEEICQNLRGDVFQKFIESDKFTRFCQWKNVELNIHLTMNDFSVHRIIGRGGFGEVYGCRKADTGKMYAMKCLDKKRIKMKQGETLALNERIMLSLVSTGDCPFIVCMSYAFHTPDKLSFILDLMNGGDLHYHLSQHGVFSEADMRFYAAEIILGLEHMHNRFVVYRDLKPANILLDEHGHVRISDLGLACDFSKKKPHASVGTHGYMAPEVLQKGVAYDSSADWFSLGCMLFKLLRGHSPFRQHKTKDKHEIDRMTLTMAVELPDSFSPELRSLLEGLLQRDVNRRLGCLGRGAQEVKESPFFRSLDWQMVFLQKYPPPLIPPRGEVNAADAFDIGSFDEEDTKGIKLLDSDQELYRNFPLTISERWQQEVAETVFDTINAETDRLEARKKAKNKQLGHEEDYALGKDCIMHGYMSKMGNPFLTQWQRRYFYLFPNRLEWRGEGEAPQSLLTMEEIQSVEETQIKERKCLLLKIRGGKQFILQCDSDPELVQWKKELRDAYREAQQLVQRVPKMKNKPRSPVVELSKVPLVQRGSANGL

[10] = biological target: Beta-2 adrenergic receptor (Homo sapiens) (UniProt P07550); experiment: beta2AR agonists driving receptor internalization, pilot screen, cell-based, FAP fluorogen, flow cytometry, validation set (AID 504459;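 active means percent response above 42, roughly 3 SD of non-fluorescent test compounds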;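 further: agonist-driven loss of surface beta2AR via internalization measured by FAP dye flow cytometry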); conditions: Am2.2-beta2AR cells, FAP surface receptor flow cytometry; at 10 µM; stronger effect = higher value
Sequence of Beta-2 adrenergic receptor (Homo sapiens) (P07550 whole entry, looked up): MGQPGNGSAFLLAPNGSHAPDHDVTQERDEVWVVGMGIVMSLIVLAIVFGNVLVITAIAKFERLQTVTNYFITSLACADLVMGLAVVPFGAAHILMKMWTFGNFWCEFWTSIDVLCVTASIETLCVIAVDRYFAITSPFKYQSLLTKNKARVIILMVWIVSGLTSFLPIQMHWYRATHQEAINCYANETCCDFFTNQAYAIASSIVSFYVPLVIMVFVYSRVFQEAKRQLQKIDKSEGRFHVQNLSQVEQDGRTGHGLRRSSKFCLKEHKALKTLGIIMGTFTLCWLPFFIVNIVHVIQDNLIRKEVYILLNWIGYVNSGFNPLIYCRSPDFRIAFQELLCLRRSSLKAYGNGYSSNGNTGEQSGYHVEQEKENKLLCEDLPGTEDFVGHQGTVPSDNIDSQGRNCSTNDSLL

[11] = biological target: AP-2 complex subunit beta (Homo sapiens) (UniProt P63010); experiment: inhibitors of arrestin peptide binding to AP2, pilot screen, biochemical, validation set, GST-AP2 beads, flow cytometry (AID 504541;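 active means inhibition above 54%, about 3 SD of non-fluorescent compounds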;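 further: AP2 carries R879A mutation and is captured from E. coli lysate; bead-bound FITC arrestin peptide fluorescence measuring arrestin peptide binding to AP2; 0% = DMSO wells and 100% = excess unlabeled arrestin peptide control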); conditions: FITC arrestin peptide, at 10 µM, stronger effect = higher value, AP2 beta2 appendage fragment, R879A mutant
Sequence of AP-2 complex subunit beta (Homo sapiens) (P63010 whole entry, looked up, the tested form may be a part, one chain of several): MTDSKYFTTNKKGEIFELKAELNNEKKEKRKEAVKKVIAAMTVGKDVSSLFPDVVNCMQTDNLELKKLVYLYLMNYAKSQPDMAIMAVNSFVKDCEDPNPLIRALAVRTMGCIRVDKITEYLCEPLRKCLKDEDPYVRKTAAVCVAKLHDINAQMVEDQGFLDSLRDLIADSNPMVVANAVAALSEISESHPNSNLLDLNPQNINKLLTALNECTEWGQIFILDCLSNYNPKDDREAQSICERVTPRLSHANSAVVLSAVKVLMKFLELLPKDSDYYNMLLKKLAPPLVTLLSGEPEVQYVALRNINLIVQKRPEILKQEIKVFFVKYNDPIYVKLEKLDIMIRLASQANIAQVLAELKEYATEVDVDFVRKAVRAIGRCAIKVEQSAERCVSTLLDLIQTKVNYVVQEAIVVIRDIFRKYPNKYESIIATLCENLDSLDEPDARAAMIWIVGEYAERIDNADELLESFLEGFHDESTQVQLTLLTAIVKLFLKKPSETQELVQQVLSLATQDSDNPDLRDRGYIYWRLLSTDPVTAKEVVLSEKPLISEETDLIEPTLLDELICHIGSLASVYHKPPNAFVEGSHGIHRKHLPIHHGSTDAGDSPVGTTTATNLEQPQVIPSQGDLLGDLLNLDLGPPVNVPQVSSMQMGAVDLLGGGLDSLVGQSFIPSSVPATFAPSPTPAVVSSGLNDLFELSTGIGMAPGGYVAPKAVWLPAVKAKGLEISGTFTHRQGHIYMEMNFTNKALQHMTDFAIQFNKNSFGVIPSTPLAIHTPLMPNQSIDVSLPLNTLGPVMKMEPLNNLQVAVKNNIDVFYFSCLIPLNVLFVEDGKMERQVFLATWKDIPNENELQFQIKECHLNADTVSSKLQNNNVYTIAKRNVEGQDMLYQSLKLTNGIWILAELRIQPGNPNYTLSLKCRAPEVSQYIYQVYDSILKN

[12] = yeast V-ATPase proton transport modulators, S. cerevisiae, pHLuorin, HTS validation (AID 504600; in the data active means response above about 15%;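 further: plate controls were DMSO for no effect and reference compound for full effect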); conditions: S. cerevisiae pHLuorin cytosolic pH, at 10 µM, stronger effect = higher value
[13] = system: anti-desmoglein-3 scFv antibody binding to human DSG3; experiment: inhibitors of anti-DSG3 scFv binding to DSG3, pilot screen, biochemical, validation compound set, bead-based, flow cytometry (AID 588368;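 active means binding below the plate cutoff, the plate median minus 3 SD, with a reading above zero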;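 further: signal is the median channel fluorescence of bead-bound GFP antibody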); conditions: Protein G beads, DSG3-Fc, scFv-GFP binding, at 10 µM, stronger effect = lower value
[14] = inhibitors of fungal efflux pumps CDR1, CDR2, MDR1, pilot screen, validation compound set, multiplex, phenotypic (AID 588506;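 active means efflux inhibition above 0.42, the validation set average plus 4 SD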;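 further: Nile Red retained in cells so higher fluorescence means more efflux inhibition; 0 = negative control wells and 1 = enniatin B 25 µM full block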); conditions: S. cerevisiae pump-expressing triplex, Nile Red efflux flow cytometry; at 10 µM; stronger effect = higher value; the pumps come from Candida albicans
[15] = biological target: ATP-binding cassette sub-family B member 6 (Homo sapiens) (UniProt Q9NP58); experiment: ABCB6 transporter inhibitors, pilot screen, K562-ABCB6 cells, flow cytometry, validation set (AID 588550;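 active means inhibition above the screen-wide mean plus 3 SD, about 51%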;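 further: 0% = DMSO wells and 100% = benzethonium chloride 70 µM positive control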); conditions: K562-ABCB6 porphyrin accumulation, 1 h, at 10 µM, stronger effect = higher value
Sequence of ATP-binding cassette sub-family B member 6 (Homo sapiens) (Q9NP58 whole entry, looked up): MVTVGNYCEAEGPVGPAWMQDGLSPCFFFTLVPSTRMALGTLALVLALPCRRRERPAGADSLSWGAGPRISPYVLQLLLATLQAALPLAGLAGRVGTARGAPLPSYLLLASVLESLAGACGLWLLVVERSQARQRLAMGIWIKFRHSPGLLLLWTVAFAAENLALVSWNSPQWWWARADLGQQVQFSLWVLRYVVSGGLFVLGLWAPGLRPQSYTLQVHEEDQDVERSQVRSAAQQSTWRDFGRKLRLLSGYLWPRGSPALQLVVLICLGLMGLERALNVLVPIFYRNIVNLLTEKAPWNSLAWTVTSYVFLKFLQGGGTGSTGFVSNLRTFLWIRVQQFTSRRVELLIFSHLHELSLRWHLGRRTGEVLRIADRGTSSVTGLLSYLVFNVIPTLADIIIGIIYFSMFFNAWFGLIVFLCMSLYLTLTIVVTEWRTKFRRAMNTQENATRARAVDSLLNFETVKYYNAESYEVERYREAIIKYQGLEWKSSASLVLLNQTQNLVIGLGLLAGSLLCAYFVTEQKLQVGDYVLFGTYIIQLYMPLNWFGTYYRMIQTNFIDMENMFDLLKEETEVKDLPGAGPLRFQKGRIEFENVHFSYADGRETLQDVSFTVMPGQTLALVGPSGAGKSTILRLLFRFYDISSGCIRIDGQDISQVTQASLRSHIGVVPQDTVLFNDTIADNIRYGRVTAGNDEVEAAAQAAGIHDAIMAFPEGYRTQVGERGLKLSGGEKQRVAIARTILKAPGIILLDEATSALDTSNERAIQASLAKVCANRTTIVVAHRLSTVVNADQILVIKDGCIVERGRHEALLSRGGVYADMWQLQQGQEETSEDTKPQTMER

[16] = promoters of myeloid differentiation in arrested cells, primary screen, cell-based, GFP/MAC1 double positive, flow cytometry, validation set (AID 588685;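 active means differentiation response of at least 50%, scaled between solvent and reference control, from cells with both markers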;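 further: compound exposure lasts four days before antibody staining and flow analysis; 0% = DMSO wells and 100% = 5 µM fulvestrant positive control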); conditions: ER-HoxA9 marrow cells, stronger effect = higher value, normalized: vehicle 0, fulvestrant 100

Compound | percent of DMSO control GFP [1] | GFP response vs DMSO [2] | percent response of DMSO control [3] | GFP response vs DMSO [4] | GFP response, % of DMSO [5] | double positive events [6] | vesicle binding response [6] | inhibition [7] | superoxide response (% of plate) [8] | aptamer binding inhibition [9] | response [10] | inhibition [11] | response [12] | binding (% of control) [13] | efflux inhibition (fraction of control) [14] | inhibition [15] | differentiation response [16]
O=C(OCC1CCCN2CCCCC12)c1ccc2c(c1)OCO2 (stereo not given) | 93.7% (inactive) | 112% (inactive) | 104% (inactive) | 75.9% (inactive) | 95.9% (inactive) | 63.4% | 208% (inactive) | 13.2% (inactive) | 99.6% (inactive) | 5% (inactive) | -1.89% (inactive) | -5.07% (inactive) | 12% (inactive) | 104% (inactive) | -0.38 (inactive) | 15% (inactive) | 0% (inactive)
CO[C@H]1C=CO[C@@]2(C)Oc3c(C)c(O)c4c(O)c(c(C=NN5CCN(C)CC5)c(O)c4c3C2=O)NC(=O)C(C)=CC=C[C@H](C)[C@H](O)[C@@H](C)[C@@H](O)[C@@H](C)[C@H](OC(C)=O)[C@@H]1C | 93.3% (inactive) | 127% (inactive) | 93.9% (inactive) | 78.7% (inactive) | 98.2% (inactive) | 64.9% | 575% (inactive) | -46.9% (inactive) | 105% (inactive) | 3% (inactive) | 9.39% (inactive) | -2.48% (inactive) | -1.49% (inactive) | 99.2% (inactive) | 0.01 (inactive) | 12% (inactive) | 2.46% (inactive)
CN(C)CCC(c1ccc(Cl)cc1)c1ccccn1 (stereo not given) | 99% (inactive) | 120% (inactive) | 108% (inactive) | 78.7% (inactive) | 87.5% (inactive) | 56.3% | 215% (inactive) | -7.12% (inactive) | 94% (inactive) | -7% (inactive) | -9.09% (inactive) | 4.35% (inactive) | 18.1% (active) | 107% (inactive) | 0.05 (inactive) | 7% (inactive) | 37.7% (inactive)
COc1ccc(CCNC(=O)c2ccc(Cl)cc2)cc1OC | 103% (inactive) | 109% (inactive) | 107% (inactive) | 121% (inactive) | 111% (inactive) | 59.6% | 196% (inactive) | 2.93% (inactive) | 107% (inactive) | -1% (inactive) | 6.98% (inactive) | -0.98% (inactive) | -0.59% (inactive) | 104% (inactive) | 0.39 (inactive) | -7% (inactive) | -17.7% (inactive)
Cc1ccc(N(CC2=NCCN2)c2cccc(O)c2)cc1 | 107% (inactive) and 88.9% (inactive) and 106% (inactive) | 107% (inactive) and 126% (inactive) and 96.9% (inactive) | 112% (inactive) and 107% (inactive) and 114% (inactive) | 105% (inactive) and 80.3% (inactive) and 113% (inactive) | 105% (inactive) and 95.6% (inactive) and 106% (inactive) | 48.5% and 66.6% and 52.4% | 164% (inactive) and 159% (inactive) and 183% (inactive) | -12.4% (inactive) and 6.46% (inactive) and 1.62% (inactive) | 94.9% (inactive) and 91.2% (inactive) and 102% (inactive) | -2% (inactive) and 0% (inactive) and -7% (inactive) | -2.19% (inactive) | -1.88% (inactive) and 0.96% (inactive) and -11.2% (inactive) | 1.2% (inactive) and -3.77% (inactive) and 0.74% (inactive) | 98.2% (inactive) and 102% (inactive) and 97.7% (inactive) | -0.05 (inactive) and 0.23 (inactive) and -0.24 (inactive) | 9% (inactive) and 4% (inactive) and 7% (inactive) | -34.1% (inactive) and 3.28% (inactive) and -18% (inactive)
CCCc1c(OCCCCc2nn[nH]n2)ccc(C(C)=O)c1O | 107% (inactive) | 107% (inactive) | 104% (inactive) | 111% (inactive) | 112% (inactive) | 62.8% | 197% (inactive) | -13.2% (inactive) | 115% (inactive) | -5% (inactive) | 8.37% (inactive) | -8.69% (inactive) | -6.13% (inactive) | 105% (inactive) | -0.16 (inactive) | -13% (inactive) | 2.74% (inactive)
CC12CCC(C(=O)N(CCC#N)CCC#N)(CC1=O)C2(C)C (stereo not given) | 100% (inactive) | 106% (inactive) | 95.8% (inactive) | 113% (inactive) | 108% (inactive) | 61.1% | 5730% (inactive) | 6.4% (inactive) | 98% (inactive) | 3% (inactive) | -1.84% (inactive) | 44.5% (inactive) | 0.52% (inactive) | 100% (inactive) | -0.03 (inactive) | 9% (inactive) | 2.4% (inactive)
O=C(CN1C(=O)c2ccccc2S1(=O)=O)Nc1ccccc1 | 95.5% (inactive) | 126% (inactive) | 112% (inactive) | 84.2% (inactive) | 92.8% (inactive) | 67.7% | 180% (inactive) | -72.1% (inactive) | 98.5% (inactive) | 0% (inactive) | -2.34% (inactive) | 7.49% (inactive) | -1.17% (inactive) | 99% (inactive) | -0.31 (inactive) | 5% (inactive) | 10.6% (inactive)
COc1ccc(C(=O)CC2OC(=O)c3c2ccc(OC)c3OC)cc1 (stereo not given) | 106% (inactive) | 100% (inactive) | 106% (inactive) | 99.9% (inactive) | 104% (inactive) | 63% | 256% (inactive) | 4.73% (inactive) | 107% (inactive) | 2% (inactive) | -6.79% (inactive) | -3.63% (inactive) | -4.39% (inactive) | 95.8% (inactive) | -0.01 (inactive) | 8% (inactive) | -2.69% (inactive)
CCN(CC)CC#CCOC(=O)C(O)(c1ccccc1)C1CCCCC1 (stereo not given) | 91.1% (inactive) | 132% (inactive) | 110% (inactive) | 83.1% (inactive) | 91.2% (inactive) | 62.3% | 181% (inactive) | 10.3% (inactive) | 112% (inactive) | 4% (inactive) | 14.8% (inactive) | -2.84% (inactive) | -0.18% (inactive) | 104% (inactive) | 0.3 (inactive) | 8% (inactive) | -1.64% (inactive)
CCc1cc(C(N)=S)ccn1 | 99.5% (inactive) | 104% (inactive) | 104% (inactive) | 99.1% (inactive) | 107% (inactive) | 63.7% | 166% (inactive) | 9.63% (inactive) | 97.7% (inactive) | 4% (inactive) | -4.68% (inactive) | 4.47% (inactive) | -4.94% (inactive) | 101% (inactive) | 0.12 (inactive) | 1% (inactive) | -8.96% (inactive)
CN1C(C(=O)Nc2ccccn2)=C(O)c2ccccc2S1(=O)=O | 101% (inactive) | 103% (inactive) | 86.1% (inactive) | 106% (inactive) | 97.6% (inactive) | 63.2% | 383% (inactive) | -13.9% (inactive) | 104% (inactive) | 1% (inactive) | -12.3% (inactive) | -12.3% (inactive) | -0.85% (inactive) | 100% (inactive) | -0.07 (inactive) | 26% (inactive) | 14.9% (inactive)
Cn1c(=O)[nH]c2nnc(-c3ccc(Cl)c(Cl)c3)nc2c1=O | 103% (inactive) | 102% (inactive) | 105% (inactive) | 98% (inactive) | 104% (inactive) | 61.9% | 133% (inactive) | 2.93% (inactive) | 73.3% (inactive) | 9% (inactive) | 9.11% (inactive) | 5.98% (inactive) | 0.72% (inactive) | 101% (inactive) | -0.21 (inactive) | -7% (inactive) | -13.3% (inactive)
COc1ccc(C(=O)Nc2cccnc2)cc1C(=O)Nc1cccnc1 | 104% (inactive) | 107% (inactive) | 102% (inactive) | 107% (inactive) | 106% (inactive) | 65% | 191% (inactive) | -3.77% (inactive) | 104% (inactive) | 2% (inactive) | 9.93% (inactive) | -14.1% (inactive) | 0.74% (inactive) | 99% (inactive) | -0.11 (inactive) | 8% (inactive) | 13% (inactive)
CCOC(=O)C1C(=O)OC2(CCOC(C)(C)C2)C1C(=O)OCC (stereo not given) | 109% (inactive) | 108% (inactive) | 102% (inactive) | 125% (inactive) | 108% (inactive) | 70.8% | 8780% (inactive) | 10.5% (inactive) | 102% (inactive) | 5% (inactive) | 16.1% (inactive) | -2.89% (inactive) | -6.07% (inactive) | 102% (inactive) | 0.15 (inactive) | 6% (inactive) | -4% (inactive)
